Results: PubChem BioAssay (Tox21)
Where “and” joins values, the source holds several entries; their conditions need not be identical. Identical values can stand only once. Unmarked numbers belong to inactive results. Results filed as inconclusive are left out. Entries that show only a call come without a potency. Calls of active or inactive are those of the source. Unless noted, calls follow the shape of the dose curve; as a rule, active = well fitted curve in the direction sought with a large enough effect in the repeat runs; inconclusive = weak or mixed curves; inactive = no such curve, though single readings can be large; an effect the other way counts as inactive or inconclusive.

What was measured:
[1] = qHTS assay to test for compound auto fluorescence at 535 nm (green) in HEK293 cells (AID 720680)
[2] = qHTS assay to test for compound auto fluorescence at 460 nm (blue) in HEK293 cell free culture (AID 720681)
Procedure, shortened: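 Compounds were added to cell-free DMEM with 10% FBS and fluorescence read directly. The blue channel used 405 nm excitation and 460 nm emission, with triamterene as the reference fluorophore.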

[3] = qHTS assay to test for compound auto fluorescence at 535 nm (green) in HEK293 cell free culture (AID 720682)
Procedure, shortened: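 No cells present: wells hold DMEM supplemented with 10% FBS, into which compound or vehicle is pinned. Green emission is then recorded (485 nm excitation, 535 nm emission) and scaled to fluorescein.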

[4] = qHTS assay to test for compound auto fluorescence at 590 nm (red) in HEK293 cell free culture (AID 720683)
Procedure, shortened: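 Cell-free wells of DMEM with 10% FBS received compound, and intrinsic fluorescence was read at excitation/emission 540/590 nm. Values expressed as equivalence to Rose Bengal sodium.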

[5] = qHTS assay to test for compound auto fluorescence at 590 nm (red) in HepG2 cell free culture (AID 720684)
Procedure, shortened: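 Auto fluorescence equivalency versus Rose Bengal sodium, red channel Ex/Em 540/590 nm; compounds in cell-free MEM/10% FBS; DMSO vehicle control.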

[6] = qHTS assay to test for compound auto fluorescence at 460 nm (blue) in HepG2 cell free culture (AID 720685)
Procedure, shortened: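 Cell-free plates of MEM plus 10% FBS received 23 nL compound or DMSO vehicle; blue-channel (405/460 nm) intensity scored against triamterene as reference fluorophore.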

[7] = qHTS assay to test for compound auto fluorescence at 535 nm (green) in HepG2 cell free culture (AID 720686)
[8] = qHTS assay to test for compound auto fluorescence at 460 nm (blue) in HepG2 cells (AID 720687)
Procedure, shortened: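 HepG2 cells in MEM with 10% FBS, attached overnight at 37 C, were exposed to compound or DMSO for 1 hr at 37 C, 5% CO2. Blue fluorescence was read at 405/460 nm, with triamterene as reference fluorophore.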

[9] = molecular target: Glucocorticoid receptor (Homo sapiens) (UniProt P04150); assay: qHTS assay to identify small molecule agonists of the glucocorticoid receptor (GR) signaling pathway (AID 720691; active = well fitted activation curve with a large enough effect in the signal ratio in the repeat runs, not every such curve was filed as active; the % refers to the signal ratio)
Sequence of Glucocorticoid receptor (Homo sapiens) (P04150 whole entry, looked up): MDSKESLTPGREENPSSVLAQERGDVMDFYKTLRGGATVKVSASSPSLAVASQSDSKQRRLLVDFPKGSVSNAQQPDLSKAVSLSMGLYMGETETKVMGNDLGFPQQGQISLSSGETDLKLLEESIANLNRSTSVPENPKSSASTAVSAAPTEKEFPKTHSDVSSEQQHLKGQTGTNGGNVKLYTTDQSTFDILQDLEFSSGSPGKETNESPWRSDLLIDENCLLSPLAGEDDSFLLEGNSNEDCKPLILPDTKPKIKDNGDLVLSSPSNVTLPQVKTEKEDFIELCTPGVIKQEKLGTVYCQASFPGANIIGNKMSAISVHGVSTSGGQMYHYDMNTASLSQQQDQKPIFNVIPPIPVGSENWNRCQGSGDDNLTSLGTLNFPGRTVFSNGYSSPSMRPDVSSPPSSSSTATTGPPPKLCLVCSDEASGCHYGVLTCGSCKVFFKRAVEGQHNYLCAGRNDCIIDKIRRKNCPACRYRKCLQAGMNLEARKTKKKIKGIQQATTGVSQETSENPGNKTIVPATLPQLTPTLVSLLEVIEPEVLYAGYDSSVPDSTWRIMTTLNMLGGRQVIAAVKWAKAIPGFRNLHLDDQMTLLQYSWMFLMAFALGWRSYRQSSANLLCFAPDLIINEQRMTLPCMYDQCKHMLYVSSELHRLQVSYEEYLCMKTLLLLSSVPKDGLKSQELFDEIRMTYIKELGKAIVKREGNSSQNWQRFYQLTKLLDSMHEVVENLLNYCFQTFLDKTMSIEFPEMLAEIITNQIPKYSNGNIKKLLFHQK
Procedure, shortened: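 Measures GR pathway activation through a GRE-beta-lactamase reporter stably integrated in HeLa cells, with 18 h compound treatment at 37 C and fluorescence detection using a FRET substrate.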

[10] = qHTS assay to identify small molecule antagonists of the glucocorticoid receptor (GR) signaling pathway - cell viability counter screen (AID 720693); also: nearly all actives have a fitted effect of over 55% in size
[11] = qHTS assay for identifying genotoxic compounds that show differential cytotoxicity against isogenic chicken DT40 cell lines with known DNA damage response pathways - Rev3 mutant cell line (AID 743014); also: nearly all actives have a fitted effect of over 55% in size; also: potency is read from the fitted curve at half-maximal effect
[12] = qHTS assay to identify small molecule antagonists of the androgen receptor (AR) signaling pathway - cell viability counter screen (AID 743033; also: nearly all actives have a fitted effect of over 45% in size; also: potency is read from the fitted curve at half-maximal effect)
[13] = qHTS assay to identify small molecule antagonists of the androgen receptor (AR) signaling pathway using the MDA cell line - cell viability counter screen (AID 743041; also: nearly all actives have a fitted effect of over 45% in size)
Procedure, shortened: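 Compound exposure lasted 16 h at 37C in MDA-kb2 AR-luc cells stimulated with R1881. Protease-based CellTiter-Fluor reagent was applied for the final 30 min and fluorescence measured.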

[14] = molecular target: Glucocorticoid receptor (Homo sapiens) (UniProt P04150); assay: qHTS assay to identify small molecule antagonists of the glucocorticoid receptor (GR) signaling pathway (AID 720692; active = well fitted inhibition curve with a large enough effect in the signal ratio in the repeat runs, not every such curve was filed as active; the % refers to the signal ratio; also: potency is read from the fitted curve at half-maximal effect)
Procedure, shortened: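 Tox21 10K library screened in concentration-response for blockade of dexamethasone (5 nM final)-induced GRE-bla reporter activity in HeLa cells; 18 h treatment, fluorescence read.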

[15] = qHTS assay for identifying genotoxic compounds that show differential cytotoxicity against isogenic chicken DT40 cell lines with known DNA damage response pathways - wild type cell line (AID 743012); also: nearly all actives have a fitted effect of over 60% in size; also: potency is read from the fitted curve at half-maximal effect
Procedure, shortened: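 Endpoint: CellTiter-Glo luminescence, 30 min RT. Cells: wild type DT40, 300/well. Exposure: compounds in DMSO, 40 h, 37 C/5% CO2, after ~0.5 h pre-incubation.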

[16] = qHTS assay for identifying genotoxic compounds that show differential cytotoxicity against isogenic chicken DT40 cell lines with known DNA damage response pathways - Rad54/Ku70 mutant cell line (AID 743015); also: nearly all actives have a fitted effect of over 60% in size; also: potency is read from the fitted curve at half-maximal effect
[17] = molecular target: Androgen receptor (Homo sapiens) (UniProt P10275); assay: qHTS assay to identify small molecule antagonists of the androgen receptor (AR) signaling pathway (AID 743035; active = well fitted inhibition curve with a large enough effect in the signal ratio in the repeat runs, not every such curve was filed as active; the % refers to the signal ratio)
Sequence of Androgen receptor (Homo sapiens) (P10275 whole entry, looked up): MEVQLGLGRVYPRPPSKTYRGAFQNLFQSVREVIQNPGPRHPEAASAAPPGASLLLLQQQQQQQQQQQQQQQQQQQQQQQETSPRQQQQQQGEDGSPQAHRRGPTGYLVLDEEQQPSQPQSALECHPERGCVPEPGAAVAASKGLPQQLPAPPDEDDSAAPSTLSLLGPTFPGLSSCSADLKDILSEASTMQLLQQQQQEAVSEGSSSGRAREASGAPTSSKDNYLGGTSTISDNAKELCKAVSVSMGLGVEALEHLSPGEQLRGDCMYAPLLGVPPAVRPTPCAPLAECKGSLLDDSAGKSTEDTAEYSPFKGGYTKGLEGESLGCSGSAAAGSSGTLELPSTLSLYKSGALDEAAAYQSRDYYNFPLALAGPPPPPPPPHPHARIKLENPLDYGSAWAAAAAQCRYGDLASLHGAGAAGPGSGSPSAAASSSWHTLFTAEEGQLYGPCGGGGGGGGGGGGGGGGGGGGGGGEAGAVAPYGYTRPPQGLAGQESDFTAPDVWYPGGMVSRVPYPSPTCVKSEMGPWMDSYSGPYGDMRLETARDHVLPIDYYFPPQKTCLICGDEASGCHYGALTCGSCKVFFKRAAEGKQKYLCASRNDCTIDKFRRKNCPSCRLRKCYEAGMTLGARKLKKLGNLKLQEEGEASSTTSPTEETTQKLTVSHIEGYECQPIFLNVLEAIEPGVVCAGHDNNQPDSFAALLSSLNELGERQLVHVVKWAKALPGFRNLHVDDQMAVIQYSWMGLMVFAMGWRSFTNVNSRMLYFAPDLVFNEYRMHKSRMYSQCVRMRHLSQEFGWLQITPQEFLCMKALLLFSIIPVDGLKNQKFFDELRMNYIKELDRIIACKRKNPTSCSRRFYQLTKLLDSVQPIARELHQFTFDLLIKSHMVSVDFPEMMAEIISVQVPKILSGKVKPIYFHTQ
Procedure, shortened: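 R1881 agonist challenge of a HEK293 UAS-beta-lactamase AR reporter line in the presence of compound (16 h, 37C); signal taken as FRET fluorescence after 2 h with LiveBLAzer B/G substrate at room temperature.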

[18] = molecular target: Androgen receptor (Homo sapiens) (UniProt P10275); assay: qHTS assay to identify small molecule agonists of the androgen receptor (AR) signaling pathway (AID 743036; active = well fitted activation curve with a large enough effect in the signal ratio in the repeat runs, with a control signal flat, not every such curve was filed as active; the % refers to the signal ratio)
Procedure, shortened: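 Quantitative HTS of the Tox21 10K library in HEK293 cells bearing a stably integrated UAS-controlled beta-lactamase reporter. Compound exposure lasted 16 h at 37C. Reporter activity was detected by FRET substrate fluorescence after 2 h at room temperature.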

[19] = molecular target: Androgen receptor (Homo sapiens) (UniProt P10275); assay: qHTS assay to identify small molecule agonists of the androgen receptor (AR) signaling pathway using the MDA cell line (AID 743040; also: nearly all actives have a fitted effect of over 20% in size)
Procedure, shortened: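 Testing was done with the MDA-kb2 AR-luc line, a human breast carcinoma stably transfected with MMTV-luciferase containing AR and GR response elements. Cells were exposed 16 h at 37C before ONE-Glo luminescence detection.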

[20] = molecular target: Androgen receptor (Homo sapiens) (UniProt P10275); assay: qHTS assay to identify small molecule antagonists of the androgen receptor (AR) signaling pathway using the MDA cell line (AID 743042; also: nearly all actives have a fitted effect of over 55% in size)
Procedure, shortened: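 MDA-kb2 breast carcinoma cells carrying MMTV-luciferase (AR/GR responsive) were co-treated with compounds and the agonist R1881 for 16 h at 37C. Inhibition read as ONE-Glo luminescence; CellTiter-Fluor fluorescence measured in parallel for cytotoxicity.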

| Structure (SMILES) | outcome [1] | Potency [2] | outcome [3] | outcome [4] | outcome [5] | Potency [6] | outcome [7] | Potency [8] | Potency [9] | Potency [10] | Potency [11] | Potency [12] | Potency [13] | Potency [14] | Potency [15] | Potency [16] | Potency [17] | outcome [18] | outcome [19] | Potency [20] |
| --- | --- | --- | --- | --- | --- | --- | --- | --- | --- | --- | --- | --- | --- | --- | --- | --- | --- | --- | --- | --- |
| CC(C)=CCC/C(C)=C/CC/C(C)=C/CCC(=O)OC/C=C(\C)CCC=C(C)C | inactive | inactive | inactive | inactive | inactive | inactive | inactive | inactive | inactive | inactive | inactive | inactive | inactive |  |  |  |  |  |  |  |
| CCCCCCCCCCCCCCN(CCO)CCO | inactive | inactive | inactive | inactive | inactive | inactive | inactive | inactive |  |  | 1.09 µM (active) | 43.6 µM (active) |  | 19.5 µM (active) | 2.43 µM (active) |  |  |  |  |  |
| Cc1cc2c(OCC(CNC(C)(C)C)OC(=O)c3ccccc3)cccc2[nH]1 (centres undefined) | inactive | inactive | inactive | inactive | inactive | inactive | inactive | inactive | inactive | inactive |  | inactive | inactive | inactive |  |  |  |  |  |  |
| C[C@]12CC[C@@H]3c4ccc(O)cc4CC[C@H]3[C@@H]1CC[C@@H]2OC(=O)CCC1CCCC1 | inactive | inactive | inactive | inactive | inactive | inactive | inactive | inactive |  |  | 24.3 µM (active) | inactive | inactive | 10.7 µM (active) and 8.49 µM (active) | 11.9 µM (active) | 11.9 µM (active) |  |  |  |  |
| CCCCC(CC)COP(=O)(O)O (centres undefined) | inactive | inactive | inactive | inactive | inactive | inactive | inactive | inactive | inactive | inactive | inactive | inactive | inactive | 49.8 µM (active) |  | inactive |  |  |  |  |
| CCCCCC[C@@H](O)C/C=C\CCCCCCCC(=O)OCC(O)CO (some centres undefined) | inactive | inactive | inactive | inactive | inactive | inactive | inactive | inactive | inactive | inactive |  | inactive |  |  | inactive | inactive | inactive | inactive | inactive | inactive |
| Cc1cccc(N(C)C(=S)Oc2ccc3c(c2)CCC3)c1 | inactive | inactive | inactive | inactive | inactive | inactive | inactive | inactive | inactive | inactive |  |  |  |  |  |  |  |  |  |  |
| C[C@H]1c2cccc(O)c2C(O)=C2C(=O)[C@]3(O)C(O)=C(C(N)=O)C(=O)[C@@H](N(C)C)[C@@H]3[C@@H](O)[C@@H]21 | inactive | inactive | inactive | inactive | inactive | inactive | inactive | inactive | inactive | inactive |  | inactive |  |  |  |  | inactive |  | inactive | inactive |
| CC1(CN2CCC(n3c(=O)[nH]c4ccccc43)CC2)OCc2ccccc2-n2cccc21 (centres undefined) | inactive | inactive | inactive | inactive | inactive | inactive | inactive | inactive | inactive |  | 29.8 µM (active) | inactive |  |  | 21.1 µM (active) | 21.1 µM (active) |  |  |  |  |
| Brc1cc2ccccc2c2ccccc12 | inactive | inactive | inactive | inactive | inactive | inactive | inactive | inactive | inactive | inactive |  | inactive | inactive |  |  |  |  |  |  |  |
| Cc1cc(O)ccc1O | inactive | inactive | inactive | inactive | inactive | inactive | inactive | inactive |  |  | inactive | inactive |  |  | inactive | inactive |  |  |  |  |
| CO/N=C(/C(=O)N[C@@H]1C(=O)N2C(C(=O)O)=C(COC(N)=O)CS[C@H]12)c1ccco1 | inactive | inactive | inactive | inactive | inactive | inactive | inactive |  | inactive | inactive | inactive | inactive | inactive | inactive | inactive | inactive |  |  |  |  |
| CCCCCC#CC(=O)OC | inactive | inactive | inactive | inactive | inactive | inactive | inactive | inactive |  | inactive | inactive | inactive | inactive |  |  |  |  |  |  |  |
| O=C=Nc1ccc(Cl)c(Cl)c1 | inactive | inactive | inactive | inactive | inactive | inactive | inactive | inactive |  | inactive |  | inactive | inactive |  |  | inactive |  |  |  |  |
